According to the supplement of paper PMC13380429:
Where a name gives a salt, the structure may show the parent alone.

Test system: Vero E6 infected with SARS-CoV-2
Experiment: inhibition of SARS-CoV-2 cytopathic effect; higher = more antiviral protection, active = above 15
Conditions: 48 h

Measured: inhibition of SARS-CoV-2 cytopathic effect

Cc1ccc(S(=O)(=O)c2ccc([N+](=O)[O-])o2)cc1
inactive: 1 nM 0.14% | 8.33 nM 0.39% | 100 nM 2.55% | 833.33 nM 13.5% | 10000 nM -21.6%

CC#CC(=O)N1CC[C@@H](n2c(=O)n(-c3ccc(Oc4ccccc4)cc3)c3c(N)ncnc32)C1
inactive: 1 nM -1.14% | 8.33 nM 2.19% | 100 nM 0.31% | 833.33 nM -8.09% | 10000 nM -0.82%

CCCCCCCCCCCCCC(=O)[O-].CCCCCCCCCCCCCC(=O)[O-].N[C@@H]1CCCC[C@H]1N.[Pt+2] [miriplatin]
inactive: 1 nM -0.38% | 8.33 nM -0.15% | 100 nM 0.5% | 833.33 nM -1% | 10000 nM -1.94%

Nc1ccc(S(=O)(=O)NC(=O)c2ccccc2)cc1 [sulfabenzamide]
inactive: 1 nM -2.34% | 8.33 nM -0.25% | 100 nM -1.3% | 833.33 nM -0.48% | 10000 nM -0.81%

CC(C)CC(N)=O [isovaleramide]
inactive: 1 nM 1.36% | 8.33 nM -1.79% | 100 nM 1.18% | 833.33 nM 0.06% | 10000 nM 0.19%

CC1CNc2c(cccc2S(=O)(=O)N[C@@H](CCCNC(=N)N)C(=O)N2CC[C@@H](C)C[C@@H]2C(=O)O)C1 (mixture of isomers) [argatroban]
inactive: 1 nM -2.89% | 8.33 nM 2.45% | 100 nM 0.37% | 833.33 nM 0.05% | 10000 nM -0.11%

CN(C)C(=N)NCCC[C@H](N)C(=O)O [asymmetrical-dimethylarginine]
inactive: 1 nM -0.33% | 8.33 nM -0.09% | 100 nM -1.65% | 833.33 nM 0.84% | 10000 nM 1.97%

N[C@@H](Cc1cc(-c2ccc(Cl)cc2Cl)cc(CP(=O)(O)O)c1O)C(=O)O
inactive: 1 nM 0.73% | 8.33 nM 2.24% | 100 nM 2.7% | 833.33 nM 2.63% | 10000 nM 2.27%

O[C@@H](CN1CCC(Cc2ccc(F)cc2)CC1)c1ccc(Cl)cc1 (racemic) [eliprodil]
inactive: 1 nM 0.81% | 8.33 nM 0.95% | 100 nM 0.19% | 833.33 nM 2.59% | 10000 nM -0.42%

Cc1ccccc1N1CCN(CCc2nnc3n2CCCC3)CC1 [dapiprazole]
inactive: 1 nM -2.9% | 8.33 nM -2.22% | 100 nM 0.65% | 833.33 nM -0.37% | 10000 nM 0.44%

O=C(c1cn(Cc2cncn2Cc2ccc(Br)cc2)cc1-c1cccc2ccccc12)N1CCOCC1
inactive: 1 nM -2.2% | 8.33 nM -3.17% | 100 nM -1.58% | 833.33 nM -0.44% | 10000 nM -3.78%

Nc1nc(OCc2ccccc2)c2nc[nH]c2n1 [O6-benzylguanine]
inactive: 1 nM 2.66% | 8.33 nM 2.87% | 100 nM -5.93% | 833.33 nM -3.87% | 10000 nM -1.55%

CC1=C(C(=O)O)N2C(=O)[C@@H](NC(=O)[C@H](N)c3ccc(O)cc3)[C@H]2SC1 [cefadroxil]
inactive: 1 nM 1.06% | 8.33 nM 1.53% | 100 nM 1.01% | 833.33 nM -2.49% | 10000 nM -1.18%

CCN1/C(=C/C(C)=O)Sc2ccc(OC)cc21
inactive: 1 nM 1.8% | 8.33 nM 1.75% | 100 nM -2.1% | 833.33 nM 0.11% | 10000 nM 0.79%

CC(C)=CCc1c(O)cc(O)c2c(=O)c(O)c(-c3ccc(C(F)(F)F)cc3)oc12
inactive: 1 nM 2.04% | 8.33 nM 1.52% | 100 nM 3.93% | 833.33 nM 2.83% | 10000 nM 2.95%

CC1=NN=C(c2ccc(N)cc2)c2cc3c(cc2C1)OCO3
inactive: 1 nM -2.65% | 8.33 nM -5.13% | 100 nM -1.01% | 833.33 nM 2.88% | 10000 nM 0.44%

N#CCC(=O)NN [cyacetacide]
inactive: 1 nM -3.1% | 8.33 nM 1.89% | 100 nM 6.23% | 833.33 nM 6.6% | 10000 nM 7.12%

C=CC(=O)Nc1cccc(Oc2nc(Nc3ccc(N4CCN(C)CC4)cc3)nc3ccsc23)c1 [olmutinib]
inactive: 1 nM -1.91% | 8.33 nM 3.26% | 100 nM 11.6% | 833.33 nM -12% | 10000 nM -10.1%

COC(=O)C1=C(C)NC(C)=C(C(=O)OC)C1c1ccccc1[N+](=O)[O-] [nifedipine]
inactive: 1 nM -0.99% | 8.33 nM 0.14% | 100 nM -0.27% | 833.33 nM 3.23% | 10000 nM 4.43%

CC(=O)C1=C(O)C=C2Oc3c(C(C)=O)c(O)c(C)c(O)c3C2(C)C1=O (stereo not drawn) [usniacin-(+)]
inactive: 1 nM 3.22% | 8.33 nM 2.31% | 100 nM 0.43% | 833.33 nM -1.14% | 10000 nM -4.03%

CS(=O)(=O)c1ccc([C@@H](O)[C@@H](CF)NC(=O)C(Cl)Cl)cc1 [florfenicol]
inactive: 1 nM -5.27% | 8.33 nM -3.73% | 100 nM -3.16% | 833.33 nM 0.63% | 10000 nM -0.52%

CN1CCN(C(=O)c2cc3cc(Cl)ccc3[nH]2)CC1
inactive: 1 nM -0.68% | 8.33 nM 0.59% | 100 nM -1.58% | 833.33 nM -1.48% | 10000 nM -1.13%

CN(c1ncccc1CNc1nc(Nc2ccc3c(c2)CC(=O)N3)ncc1C(F)(F)F)S(C)(=O)=O
inactive: 1 nM 0.16% | 8.33 nM 0.22% | 100 nM -1.3% | 833.33 nM -2.48% | 10000 nM -3.05%

COC(=O)c1c(C)[nH]c(C)c1C(=O)c1ccccc1Cc1ccccc1
inactive: 1 nM 1.06% | 8.33 nM -1.02% | 100 nM 0.4% | 833.33 nM -3.62% | 10000 nM -3.09%

CCCCCCCCCCCCCCCCCCOP(=O)([O-])OC1CC[N+](C)(C)CC1 [perifosine]
inactive: 1 nM 0.3% | 8.33 nM -1.34% | 100 nM -0.76% | 833.33 nM -1.89% | 10000 nM -0.93%

C[C@H](N)C(=O)O [L-alanine]
inactive: 1 nM 1.06% | 8.33 nM -0.48% | 100 nM 0.43% | 833.33 nM -0.48% | 10000 nM -4.52%

O=C(N/N=C/c1ccc([N+](=O)[O-])o1)c1cc([N+](=O)[O-])cc([N+](=O)[O-])c1O [nifursol]
inactive: 1 nM 0.19% | 8.33 nM 3.21% | 100 nM 2.56% | 833.33 nM 2.62% | 10000 nM 2.82%

CCc1cccc(CC)c1NC(=O)N1Cc2[nH]nc(NC(=O)c3ccc(N4CCN(C)CC4)cc3)c2C1
inactive: 1 nM -4.07% | 8.33 nM 1.98% | 100 nM 1.34% | 833.33 nM 1.38% | 10000 nM -0.02%

CC(C)Cc1ccc(C(C)C(=O)NO)cc1 (stereo not given) [ibuproxam]
inactive: 1 nM 1.38% | 8.33 nM 1.54% | 100 nM 0.99% | 833.33 nM 2.87% | 10000 nM 1.73%

C#C[C@]1(OC(C)=O)CC[C@H]2[C@@H]3CCC4=CC(=NO)CC[C@@H]4[C@H]3CC[C@@]21CC (mixture of isomers) [norgestimate]
inactive: 1 nM -3.21% | 8.33 nM 0.96% | 100 nM 1.62% | 833.33 nM -2.37% | 10000 nM -3.22%

CCc1cncnc1N1CCN(Cc2nc3cc(C(F)(F)F)ccc3[nH]2)CC1
inactive: 1 nM 1.34% | 8.33 nM -0.7% | 100 nM 1.45% | 833.33 nM 8.5% | 10000 nM -4.66%

CN(C)CC/C=C1/c2ccccc2COc2ccc(CC(=O)O)cc21 [Olopatadine hydrochloride (Opatanol)]
inactive: 1 nM 1.34% | 8.33 nM 1.55% | 100 nM 1.65% | 833.33 nM 6.26% | 10000 nM 0.26%

O=c1ccc2ccccc2o1 [coumarin]
inactive: 1 nM -0.97% | 8.33 nM -0.94% | 100 nM -1.66% | 833.33 nM 1.9% | 10000 nM -0.9%

OCCN1CCN(CCCN2c3ccccc3C=Cc3ccccc32)CC1 [opipramol]
inactive: 1 nM 2.92% | 8.33 nM 1.37% | 100 nM 1.62% | 833.33 nM -1.41% | 10000 nM -3.08%

O=C(O)c1ccc(Nc2ncc3c(n2)-c2ccc(Cl)cc2C(c2c(F)cccc2F)=NC3)cc1
inactive: 1 nM -1.58% | 8.33 nM -1.02% | 100 nM 0.11% | 833.33 nM -1.57% | 10000 nM -1.05%

CCC1NC(=O)c2cc(S(N)(=O)=O)c(Cl)cc2N1 (stereo not given) [quinethazone]
inactive: 1 nM -8.29% | 8.33 nM -6.61% | 100 nM -4.32% | 833.33 nM -5.24% | 10000 nM -5.16%

CC(C)NCC(O)c1cc(O)cc(O)c1 (stereo not given) [metaproterenol]
inactive: 1 nM -0.95% | 8.33 nM 3.21% | 100 nM 0.75% | 833.33 nM -1.4% | 10000 nM 0.75%

Cc1cc(C)c(NC(=O)N(Cc2ccc3c(c2)Cc2ccccc2-3)C2CCCCCC2)c(C)c1
inactive: 1 nM 0.2% | 8.33 nM 0.24% | 100 nM 1.89% | 833.33 nM 3.17% | 10000 nM -1.02%
